12 compounds from PubChem BioAssay (EPA / NIEHS) can be followed below.

“And” between values parts separate entries of the source, which are not always exact repeats. Identical values can stand only once. The source made the active and inactive calls. Rule for the calls: active = hit-call score of the fitted dose curve at least 0.9, where 1 is the maximum; inactive = score below 0.9.

Read-out in this test: Monokine induced gamma interferon (MIG), CXCL9 (gene 4283)
Description: BSK_KF3CT_MIG: BioMAP Diversity Plus: KF3CT Assay for Monokine induced gamma interferon (MIG) Biomarker Activity (AID 2284248). The conditions noted are these: primary human keratinocytes with fibroblasts. The protocol:
BSK_KF3CT is a cell-based, multiplexed-readout assay that uses keratinocytes and foreskin fibroblasts, a human skin primary cell co-culture, with measurements taken at 24 hours after chemical dosing in a 96-well plate.BSK_KF3CT_MIG is an assay component measured in the BSK_KF3CT assay. It measures MIG antibody related to regulation of gene expression using ELISA technology.Data from the assay component BSK_KF3CT_MIG was analyzed at the endpoint, BSK_KF3CT_MIG, in the positive analysis fitting direction relative to DMSO as the negative control and baseline of activity. Using a type of binding reporter, gain or loss-of-signal activity can be used to understand protein changes. To generalize the intended target to other relatable targets, this assay endpoint is annotated to the 'cytokine' intended target family, where the subfamily is 'chemotactic factor'.
The levels of cell surface (or secreted, indicated by the prefix "s") biomarker endpoints were measured by ELISA. Overt cytotoxicity to cells in confluent adherent cultures (all systems other than the BT system) was assessed by measuring total protein levels using sulforhodamine B (SRB) staining in parallel cultures at the time of biomarker measurements, indicated as SRB endpoints. For proliferation assays for adherent cell types, individual cell types are cultured at sub-confluence and relative cell numbers quantified by SRB staining at time points optimized for each system (48 h: 3C and CASM3C systems; 72 h: BT and HDF3CGF systems; 96 h: SAg system). SRB was performed by staining cells with 0.1% SRB after fixation with 10% TCA and reading wells at 560 nm.Viability and proliferation of PBMC (T cells) was quantified by Alamar Blue reduction for the SAg and BT systems. For PBMC viability (referred to as PBMC Cytotoxicity within the assay endpoint names), cells were plated (75,000/well in a 96-well plate) and then chemical samples added for 1 h before addition of activators, SEB and TSST-1 (20 ng/mL final concentration each). Cells were incubated for 90 h. Then, Alamar Blue (20 uL/well) (Invitrogen, Cat DAL1100) was added for 6 h, and the plates were read with a fluorescence microplate reader at 546/580 nm (excitation/emission). For PBMC proliferation, cells were plated and activated as above but incubated for only 16 h prior to addition of Alamar Blue. Plates were read after 6 h.
Turning to `C1CN(CCOCCN2CCOCC2)CCO1`, the result was inactive. As a reminder, the AC50 is the concentration at which the activity in the assay is half-maximal. In the case of `O=[N+]([O-])c1cc(S(=O)(=O)Nc2ccccc2)ccc1Nc1ccccc1`, the AC50 is 33.7 µM (active) and 31.5 µM (active). Consider `CC(C)C1OCCN1CCOC(=O)NCCCCCCNC(=O)OCCN1CCOC1C(C)C` (configuration not stated), for which the outcome was inactive. Turning to `OC(C(F)(F)F)(C(F)(F)F)C(O)(C(F)(F)F)C(F)(F)F`, the AC50 was 45.2 µM (active) and 54.8 µM (active). As to `CN(C)Cc1cc(C(C)(C)C)c(O)c(C(C)(C)C)c1`, the result was inactive. Same read-out and setting: then `COc1ccccc1Oc1c(NS(=O)(=O)c2ccc(C(C)(C)C)cc2)nc(-c2ncccn2)nc1OCCO`, with “inactive”.

On to `COc1cc(CNC(=O)CCCC/C=C/C(C)C)ccc1O`, for which the outcome was inactive. Take `Cc1c(C(N)=O)cc([N+](=O)[O-])cc1[N+](=O)[O-]`: the result was inactive. Consider `COc1ccc(C(=O)c2ccccc2O)c(O)c1`, for which the outcome was inactive.

For the compound `CCC[Si](OC(C)=O)(OC(C)=O)OC(C)=O`, the result was inactive. For `CC[N+](CC)(CC(=O)Nc1c(C)cccc1C)Cc1ccccc1` (tested in a mixture with another compound), the result was inactive. Still for that read-out and setting: then `CCCCC(CC)COC(=O)C=Cc1ccc(OC)cc1` (configuration not stated), with “inactive”.
